Reference: the supplement of paper PMC6555819

Test system: VDR:RXRa (NR concentration 270 nM, RXRa partner concentration 90 nM)
Experiment: PBM binding z-score (relative to random genomic background probes); higher = stronger binding; sequences stand for … in GC…GCGATTGACAGCGTAGAATGAAGG
Protocol: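 Protein-binding microarray (Agilent 4x180K custom design, double-stranded 60-nt probes: 5' GC cap, 34-nt variable region, 24-nt constant primer region; full probe sequence given). Purified or IVT nuclear receptor:RXRα heterodimers (3:1 NR:RXRα, mostly 270:90 nM) or homodimers were incubated for 1 h in PBS with 2% milk and no ligand, then detected with Alexa488 antibodies. Fluorescence from o1-orientation probes (~5 replicates averaged) was converted to z-scores against 500 random hg19 background probes. Variable regions are seed direct-repeat (DR0–DR5) sites, all their single-nucleotide variants and half-site ablations.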

Row | Sequence | PBM binding z-score
1 | ACTATTAGTTGCCTTAGGGCAACCGATACGACGC | -0.026
2 | CCTACTGGGCCACGAAAGGTCACTGATTCAGTGA | 3.77
3 | AGAATGAGGTTACCACAGATCAGGGAAACGCTTG | 1.23
4 | TCGAGTAGGTTAGTCGGGTCATTCAGCCAACATA | 4.88
5 | CCTCGGAGGACAACGGGAGGTCAGAGCTGCCAGA | 1.91
6 | ACAGACCGGTGATGAAGGTAACTCAGGCTATCAT | -0.216
7 | ATCTCTAGGTATAAGTTCAGTGAATCCCGAGGAT | 0.837
8 | TCTTGTAGATCAAAGGTTTAGAAAGCCGAAGCCT | 0.314
9 | CGAGCTAGGTCAGAACAGGACAGTGAAGGATGAT | 0.446
10 | TCTTGTAGATCAGCAGGTTAAGATAGCTGGCCAA | 0.44
11 | AGAATGAGGTTATACATAGATCAGGGAAGAAAGT | 1.5
12 | CCCACTGGGGCAAGGTTACCATAACGCACAGCCA | 0.132
13 | TCATATAGGTAAATGCTAGGTGAAAATCCGATCT | 0.793
14 | CTCGAAAGGTCGTGCTCAGGGGAGTATACCAAAC | 3.14
15 | GCTAGTTGGTCAGTAAAAGGTCACCCACCGGTCG | 3.44
16 | CAGCTTAGGTCAGGGCCAGTATAGGAGGAACGTT | 0.513
17 | TCTTGTAGATCAATACAGGTTAAGAAAGTGCGCT | 1.26
18 | CGAACTAGGTCAAGGACTGTGAATCTCCGCACGC | 1.17
19 | CGTCAAAGTTCAACGAAGGTAACGTAAAGCACGC | 4.39
20 | TCTGCTACGTCAACGATGGTCAGCTAATCTGCTA | -0.548

Row | Sequence | PBM binding z-score
21 | TCTTGTAGATCCAAGGTTAAGAAAGCCGAAGCCT | 0.448
22 | ATCTCTAGGTAAGACTCAGTTCAGAGAAGAACGC | 0.685
23 | TTACCAAGGTGACGGTCGTTGATCCCTCTGTAGA | 0.0426
24 | ATCGAAAGGTCGACGATGTGAGTATACACCGTTT | 2.51
25 | TCAGCCAGGTGAAGGTAACTCAGGTACGCAGTCG | 0.261
26 | CCGCCTGGGGCAAAGGTTACCATACTCAGTACGA | 1.48
27 | TGAATGAGGTTATAACATCAGGGAACGTTGCAAA | 1.11
28 | CGATCTAGGTCATTGACAGGACAGTGAATAGTAA | 2.09
29 | CCTTACGGGTCACTGAGAGGTTATAGCATTTGGA | 4.55
30 | CCGACTTGGGCAAGGTTACCATAACGCACAGCCA | 0.176
31 | AGAATGCGGTTAAGATCAGGGAAACAGAATACAT | -0.269
32 | TCTAGTTGGTAAAAGGTCACACACTCGAAATGCG | 4.89
33 | CCTAGTTGGTCAGGAGGTCATACACCGGATATGA | 3.75
34 | GCTTGTAGATCAAGGTTAACAAAGACTAAGCTAA | 0.333
35 | GCTCGGAGGACAAGGTCGGAGCTTTGTCCGTAGA | -0.159
36 | AGAACTAGGGCACGCTGAGTTGATAGCAGAGTAG | 0.303
37 | CCTAGTGGGCCACGAAAGGTCATTGATTCAGTGA | 4.05
38 | ACAGACAGGTGATGAATGTAACTCAGGCTATCAT | -0.0862
39 | CGAACTAGGTCAAGGACAGTGAATCTCCGCACGC | 1.32
40 | CGTCCAAGGTAAAGGTCAGTGAAAGAGACTCGAA | 2.43
